Assay results from PubChem BioAssay AID1159580 (chemical genetic matrix, 2015).
Out of some 5,500 compounds screened, about 2,000 (36%) were called active. Roughly 18% stayed inconclusive and do not appear here. Cut-off read from the data, not from the text of the source: active = normalized growth mostly below about 0.91 (no sharp cut-off); inconclusive = no clear call, values can overlap the other calls; inactive = mostly above about 0.92. Some of the results follow.

Assay: chemical genetic growth profiling, strain panel (AID 1159580);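 note: tested at 20 µM; growth read once vehicle control cultures reached saturation at 30 °C; 1 = growth at the plate median or of vehicle wells; lower values mean less growth of the strain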
Details: S. cerevisiae deletion strains, growth OD

Measured: normalized growth

O=C(c1ccccc1)c1cc2c(cc1Br)OCCO2
active: locus YAL013W, strain DEP1, active compounds read low 0.908 | locus YDL101C, strain DUN1, active compounds read low 0.897 | locus YEL061C, strain CIN8, active compounds read low 0.904 | locus YGR078C, strain PAC10, active compounds read low 0.922 | locus YHR030C, strain SLT2, active compounds read low 0.304 | locus YJR043C, strain POL32, active compounds read low 0.906 | locus YKL190W, strain CNB1, active compounds read low 0.845 | locus YLR039C, strain RIC1, active compounds read low 0.486 | locus YLR085C, strain ARP6, active compounds read low 0.419 | locus YLR262C, strain YPT6, active compounds read low 0.524 | locus YML094W, strain GIM5, active compounds read low 0.852 | locus YNL153C, strain GIM3, active compounds read low 0.91 | locus YNL298W, strain CLA4 (second series), active compounds read low 0.7 | locus YNR030W, strain Alg12, active compounds read low 0.811 | locus YPL241C, strain CIN2, active compounds read low 0.823 | locus YPR135W, strain CTF4, active compounds read low 0.445
inactive: locus YBR229C, strain ROT2, active compounds read low 0.953 | locus YDL134C, strain PPH21, active compounds read low 0.942 | locus YDR150W, strain NUM1, active compounds read low 0.927 | locus YHR087W, strain rtc3, active compounds read low 0.989 | locus YJR075W, strain HOC1, active compounds read low 0.93 | locus YLR058C, strain SHM2 (second series), active compounds read low 0.956 | locus YMR219W, strain ESC1, active compounds read low 0.952 | locus YMR263W, strain SAP30, active compounds read low 0.921 | locus YNL322C, strain KRE1, active compounds read low 0.955 | locus YPL055C, strain LGE1, active compounds read low 0.845
